In PubChem BioAssay (NCATS) one finds Potency and outcome data, which are given here for 14 compounds.

Results filed as inconclusive are left out. Active and inactive are the calls of the source. Unless noted, calls come from the whole dose curve; as a rule, active = well fitted curve in the direction sought with a large enough effect; inconclusive = small, poorly fitted or top-dose-only effect, or another doubt; inactive = no such curve, though single readings can be large; an effect the other way counts as inactive or inconclusive.

The target of experiment [1] is Voltage-gated inwardly rectifying potassium channel KCNH2 (Homo sapiens) (UniProt Q12809). Kind of experiment: qHTS Assay for Small Molecule Inhibitors of the Human hERG Channel Activity (AID 588834).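 Note: lower thallium flux fluorescence means stronger hERG block; nearly all actives have a fitted effect of over 50% in size.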 Note: potency is the fitted concentration of half-maximal effect. In short, it runs like this: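 Homogeneous FluxOR thallium flux assay using hERG-expressing U2OS cells (BacMam). Compound treatment about 10 minutes preceded stimulation; reduced fluorescence taken as channel block.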
On the technique in general: Quantitative high-throughput screening tests each substance at several concentrations.

In experiment [2] the target is Luciferin 4-monooxygenase (Photinus pyralis) (UniProt P08659). The experiment is described as follows: Biochemical firefly luciferase enzyme assay for NPC (AID 624030).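 Note: purified P. pyralis luciferase at 10 nM with luciferin and ATP substrate; series mostly up to about 59 µM; nearly all actives have a fitted effect of over 70% in size.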 Summed up: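 Counter-screen for direct inhibition of the luciferase enzyme by approved-drug library compounds, run at 10 nM enzyme in 50 mM Tris acetate (final). Luminescence was read within 5 min of enzyme-buffer addition and normalized to PTC124 versus DMSO (0%).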

Experiment [3] can be described thus: S16 Schwann cell viability assay (CellTiter-Glo assay) (AID 624031). Note: nearly all actives have a fitted effect of over 70% in size. Note: potency is the fitted concentration of half-maximal effect. Summed up: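 Parental S16 cells, 24 h compound, 37 °C. ATP-luminescence viability; DMSO = 0% activity, empty wells as reference; curves classified by fit quality and efficacy.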
On the technique in general: ATP-based viability assays read luminescence as a measure of living cells.

Experiment [4] in a line: S16 Schwann cell PMP22 intronic element firefly luciferase assay (AID 624032). Note: nearly all actives have a fitted effect of over 30% in size. Note: potency is the fitted concentration of half-maximal effect. In short, it runs like this:
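Rat S16 Schwann cells stably carrying a PMP22 intronic element-driven Fluc reporter were seeded overnight, then exposed to compounds for 24 h at 37 °C. Luminescence was normalized to PTC124 (positive control) and DMSO (0% activity).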

Experiment [5] is described as follows: S16 Schwann cell PMP22 intronic element beta-lactamase assay (AID 624044; calls by dose curve; note: nearly all actives have a fitted effect of over 15% in size; note: potency is the fitted concentration of half-maximal effect). In short, it runs like this:
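Beta-lactamase reporter under a PMP22 intronic regulatory element in stable S16 rat Schwann cells; 24 h compound exposure. 460 nm blue signal normalized between DMSO (0%) and potassium clavulanate, with 535 nm FRET tracking viability; curves classed by r2 and response.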

Experiment [6] addresses Peroxisome proliferator-activated receptor gamma (Homo sapiens) (UniProt P37231). The experiment is described as follows: qHTS assay for small molecule agonists of peroxisome proliferator-activated receptor gamma signaling (AID 588536; active = well fitted curve in the direction sought with a large enough effect in the signal ratio, with a control signal flat, not every such curve was filed as active; the % refers to the signal ratio). Summed up: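 Cells were plated and held 6–6.5 h at 37 C, then compounds were added as a titration series. After a further 16 h, CCF4 dye was loaded for 2 h at room temperature and emission at 460/530 nm recorded.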

Experiment [7] has as its target Glutaminase kidney isoform, mitochondrial (Homo sapiens) (UniProt O94925). The experiment is described as follows: qHTS for Inhibitors of Glutaminase (GLS): LOPAC Validation (AID 624146).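 Note: glutamate product detected by oxidase and peroxidase coupled Amplex red fluorescence gain; series mostly up to about 46 µM; nearly all actives have a fitted effect of over 60% in size.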 Summed up: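 Two-point fluorescence kinetic (t0, 30 min RT) for hKGA; glutamate detected via glutamate oxidase–HRP–Amplex Red. Substrate: 1 mM L-glutamine solution; buffer 45 mM KH2PO4, pH 8.2.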

Experiment [8] in a line: qHTS of Trypanosoma Brucei Inhibitors: LOPAC Validation (AID 624147). Summed up:
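Readout: single end-point luminescence (Kinase-Glo Plus, 10 min). Reaction conditions were TbPYK/substrate plus 130 uM ADP, 45 min at RT, pH 7.2 TEA buffer. No-enzyme wells served as controls, and data were normalized before concentration-response fitting.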

In experiment [9] the target is Glucagon-like peptide 1 receptor (Homo sapiens) (UniProt P43220). Kind of experiment: qHTS of GLP-1 Receptor Agonists: LOPAC Validation (AID 624148).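 Note: higher luminescence signal means agonism.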 In short, it runs like this:
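HEK293 cells stably co-expressing a cAMP-responsive luciferase reporter and a hypersensitive GLP-1R were plated 12 h at 37 °C and exposed to compounds for 4-6 hr at 37 °C, 5% CO2. Luminescence was read 12 min after adding detection reagent.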

The nature of experiment [10]: HTS Assay for Allosteric Antagonists of the Human D2 Dopamine Receptor: Hit Validation in HTRF (AID 624455). In short, it runs like this: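 HTRF read-out; cells stably expressing D1 receptor; hits scored for inhibition of D1-mediated response. Primary screen: calcium flux, force-coupled inducible Hek293 Trex D2 line, antagonism vs EC80 dopamine.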
For orientation: TR-FRET usually uses a lanthanide donor and a delayed reading to cut background.

Chain of Glucagon-like peptide 1 receptor (Homo sapiens) (P43220 whole entry, looked up): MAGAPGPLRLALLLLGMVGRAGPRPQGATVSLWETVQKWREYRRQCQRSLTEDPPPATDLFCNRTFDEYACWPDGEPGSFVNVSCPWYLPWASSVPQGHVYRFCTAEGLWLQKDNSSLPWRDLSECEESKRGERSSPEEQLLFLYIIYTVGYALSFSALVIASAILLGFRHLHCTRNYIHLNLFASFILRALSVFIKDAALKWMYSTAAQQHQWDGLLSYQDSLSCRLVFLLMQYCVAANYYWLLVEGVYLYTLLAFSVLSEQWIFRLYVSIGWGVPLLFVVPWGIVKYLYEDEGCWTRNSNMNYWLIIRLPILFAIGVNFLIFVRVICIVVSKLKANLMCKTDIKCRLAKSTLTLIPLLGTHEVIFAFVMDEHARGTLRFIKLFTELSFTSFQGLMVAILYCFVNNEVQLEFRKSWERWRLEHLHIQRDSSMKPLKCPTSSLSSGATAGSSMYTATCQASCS
Chain of Glutaminase kidney isoform, mitochondrial (Homo sapiens) (O94925 whole entry, looked up, canonical isoform): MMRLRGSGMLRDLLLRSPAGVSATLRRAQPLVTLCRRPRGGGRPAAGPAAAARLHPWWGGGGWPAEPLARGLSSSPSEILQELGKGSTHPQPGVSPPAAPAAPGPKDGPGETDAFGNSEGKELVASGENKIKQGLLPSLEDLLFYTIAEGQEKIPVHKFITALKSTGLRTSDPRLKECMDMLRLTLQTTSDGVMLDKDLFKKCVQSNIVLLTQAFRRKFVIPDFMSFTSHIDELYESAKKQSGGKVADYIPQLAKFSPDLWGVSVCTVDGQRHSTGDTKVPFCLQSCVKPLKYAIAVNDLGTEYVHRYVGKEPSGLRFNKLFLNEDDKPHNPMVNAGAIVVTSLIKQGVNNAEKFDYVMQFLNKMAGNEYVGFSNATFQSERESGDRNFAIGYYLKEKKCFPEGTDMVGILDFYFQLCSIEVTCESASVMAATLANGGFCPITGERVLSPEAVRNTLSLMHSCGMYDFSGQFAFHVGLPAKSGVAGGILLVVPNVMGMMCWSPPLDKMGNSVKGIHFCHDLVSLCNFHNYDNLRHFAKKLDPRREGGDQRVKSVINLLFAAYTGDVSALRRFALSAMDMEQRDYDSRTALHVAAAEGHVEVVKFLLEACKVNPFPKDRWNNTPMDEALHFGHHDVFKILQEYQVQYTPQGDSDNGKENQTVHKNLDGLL
Chain of Voltage-gated inwardly rectifying potassium channel KCNH2 (Homo sapiens) (Q12809 whole entry, looked up): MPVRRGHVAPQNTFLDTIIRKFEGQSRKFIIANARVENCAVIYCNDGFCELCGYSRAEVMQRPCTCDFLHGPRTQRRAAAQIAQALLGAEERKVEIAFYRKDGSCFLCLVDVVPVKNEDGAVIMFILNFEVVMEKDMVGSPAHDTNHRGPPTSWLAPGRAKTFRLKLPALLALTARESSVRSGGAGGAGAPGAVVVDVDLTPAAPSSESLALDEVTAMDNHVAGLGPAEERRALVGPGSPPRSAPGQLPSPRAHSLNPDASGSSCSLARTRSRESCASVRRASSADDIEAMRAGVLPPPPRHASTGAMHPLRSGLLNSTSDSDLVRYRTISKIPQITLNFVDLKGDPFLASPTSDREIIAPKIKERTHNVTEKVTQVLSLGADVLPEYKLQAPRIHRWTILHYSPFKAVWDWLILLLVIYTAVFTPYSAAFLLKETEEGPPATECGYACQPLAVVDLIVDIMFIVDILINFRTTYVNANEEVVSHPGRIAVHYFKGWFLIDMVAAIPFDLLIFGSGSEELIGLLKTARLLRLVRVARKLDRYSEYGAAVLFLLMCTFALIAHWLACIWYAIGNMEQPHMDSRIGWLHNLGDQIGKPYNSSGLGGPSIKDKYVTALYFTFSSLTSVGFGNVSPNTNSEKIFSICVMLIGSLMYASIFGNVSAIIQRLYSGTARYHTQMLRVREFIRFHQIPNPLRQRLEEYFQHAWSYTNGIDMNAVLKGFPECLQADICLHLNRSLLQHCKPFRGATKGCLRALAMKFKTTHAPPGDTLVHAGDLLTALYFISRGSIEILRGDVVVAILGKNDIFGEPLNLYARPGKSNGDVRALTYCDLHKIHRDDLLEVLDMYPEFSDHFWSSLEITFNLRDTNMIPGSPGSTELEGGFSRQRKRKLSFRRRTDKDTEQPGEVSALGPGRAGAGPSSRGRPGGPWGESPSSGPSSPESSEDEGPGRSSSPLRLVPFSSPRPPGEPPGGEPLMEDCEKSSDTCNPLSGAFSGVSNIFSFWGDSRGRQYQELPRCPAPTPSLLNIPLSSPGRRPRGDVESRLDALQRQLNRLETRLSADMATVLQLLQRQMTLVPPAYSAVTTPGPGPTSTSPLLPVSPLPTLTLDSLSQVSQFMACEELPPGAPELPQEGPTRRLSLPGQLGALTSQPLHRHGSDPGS
Chain of Luciferin 4-monooxygenase (Photinus pyralis) (P08659 whole entry, looked up): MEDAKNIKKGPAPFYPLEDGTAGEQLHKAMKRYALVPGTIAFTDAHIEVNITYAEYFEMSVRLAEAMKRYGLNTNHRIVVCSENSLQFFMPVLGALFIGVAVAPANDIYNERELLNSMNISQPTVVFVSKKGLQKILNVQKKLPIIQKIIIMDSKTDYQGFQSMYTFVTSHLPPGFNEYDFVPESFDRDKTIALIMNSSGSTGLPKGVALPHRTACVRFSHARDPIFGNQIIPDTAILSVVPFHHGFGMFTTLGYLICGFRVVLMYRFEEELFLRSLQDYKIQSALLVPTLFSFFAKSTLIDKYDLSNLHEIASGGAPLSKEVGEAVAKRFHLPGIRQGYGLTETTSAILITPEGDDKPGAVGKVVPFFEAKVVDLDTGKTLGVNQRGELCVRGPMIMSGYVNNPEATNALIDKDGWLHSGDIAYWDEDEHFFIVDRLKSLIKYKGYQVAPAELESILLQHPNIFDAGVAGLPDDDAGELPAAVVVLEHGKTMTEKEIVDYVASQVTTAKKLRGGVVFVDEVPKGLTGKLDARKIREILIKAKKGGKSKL
Chain of Peroxisome proliferator-activated receptor gamma (Homo sapiens) (P37231 whole entry, looked up): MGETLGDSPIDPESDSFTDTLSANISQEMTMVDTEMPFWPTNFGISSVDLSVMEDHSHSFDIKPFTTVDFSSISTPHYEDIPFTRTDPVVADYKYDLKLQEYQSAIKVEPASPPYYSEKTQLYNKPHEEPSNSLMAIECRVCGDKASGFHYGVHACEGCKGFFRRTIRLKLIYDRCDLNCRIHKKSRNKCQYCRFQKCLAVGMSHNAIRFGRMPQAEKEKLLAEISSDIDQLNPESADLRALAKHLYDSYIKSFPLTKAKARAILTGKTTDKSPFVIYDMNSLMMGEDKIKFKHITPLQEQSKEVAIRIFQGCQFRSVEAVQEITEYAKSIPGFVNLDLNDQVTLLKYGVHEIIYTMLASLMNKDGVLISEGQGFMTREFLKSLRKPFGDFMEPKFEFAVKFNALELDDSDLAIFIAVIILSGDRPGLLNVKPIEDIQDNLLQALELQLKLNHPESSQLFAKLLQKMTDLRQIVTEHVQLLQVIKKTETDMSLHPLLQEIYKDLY

For the compound `CN1CCCN(C(c2ccccc2)c2ccc(Cl)cc2)CC1` (stereo not given), the Potency was 8.91 µM (active) in [1], 32.2 µM (active) in experiment [3] and 28.7 µM (active) in experiment [4]. Also, the Potency entry in [2] and in experiment [5] was “inactive” throughout.

With `Nc1ccc2cc3ccc(N)cc3nc2c1`, the Potency in experiment [1] was 12.6 µM (active). The Potency entry in experiment [2], in [3] and in experiment [4] was “inactive” each time.

As for `Nc1c2ccccc2nc2ccccc12`, the call in [6] was inactive. Further, the Potency result in experiment [1], in experiment [3] and in experiment [4] was “inactive” each time. Also, in experiment [5], the Potency was 22.4 µM (active).

As to `CCOC(=O)OCC/C(SC(=O)OCC)=C(\C)N(C=O)Cc1cnc(C)nc1N`, the Potency entry in experiment [2] was “inactive”.

In the case of `Nc1ncnc2nc[nH]c12`, the Potency entry in experiment [1], in [2], in experiment [3], in [4] and in experiment [5] was “inactive” throughout.

Regarding `Cn1cnc2c(NCc3ccccc3)nc(NCCO)nc21`, the Potency result in [1] and in [7] was “inactive” throughout. Moreover, the compound was called inactive in experiment [8], in experiment [9] and in [10].

In the case of `CN1CCC(Nc2ncc3ncnc(Nc4ccc(F)c(Cl)c4)c3n2)CC1`, the Potency is 12.6 µM (active) in [1] and 36.1 µM (active) in experiment [4]. In addition, the Potency entry in [2] was “inactive”.

On to `O=C1NC(c2cccc([N+](=O)[O-])c2)=CCN1c1ccccc1O`, for which the Potency result in experiment [1] is “inactive”. The outcome in experiment [8], in experiment [9] and in experiment [10] was inactive.

Take `CCCCCC1Nc2cc(C(F)(F)F)c(S(N)(=O)=O)cc2S(=O)(=O)N1` (stereo not given): the Potency entry in experiment [2] is “inactive”.

With `CC[N+](CC)(CC)CCOC(=O)C(C1CCCC1)C1CCCC1`, the Potency result in experiment [2] is “inactive”.

For the compound `C[N+](C)(C)CCO`, the Potency result in [1] and in [7] was “inactive” throughout. Moreover, the outcome in experiment [8], in [9] and in [10] was inactive.

For the compound `O=[N+]([O-])c1ccc(O)c2ncccc12`, the Potency entry in experiment [1] and in experiment [4] was “inactive” in each case.

Regarding `O=S(=O)(O)c1ccc2nc(-c3ccccc3)[nH]c2c1`, the Potency entry in [1], in [4] and in [5] was “inactive” each time.

Consider `NC(N)=NCCCCN=C(N)N`, for which the Potency result in experiment [1], in experiment [2] and in [7] was “inactive” throughout. Also, the outcome in [8], in experiment [9] and in [10] was inactive.
